In PubChem BioAssay AID1053126 (Broad Institute, 2014):
Results with a measured potency or affinity are listed apart. Active and inactive are the calls of the source.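 The calls were made as follows: active = cell killing with a fitted half-effect concentration at or below twice the top valid dose; inconclusive = flat curve with 30 to 70 percent drop, or poor fit; inactive = the rest.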

Assay: HEK293T cell cytotoxicity, dose response, cytotoxicity control, ATP luminescence, cherry-pick, set 6 (AID 1053126);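 also: 0% = neutral control wells and -100% = mitoxantrone 10 µM positive control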
Conditions: HEK293T viability, CellTiter-Glo ATP luminescence, 72 h; series mostly up to 26 µM; activity change, negative = cytotoxicity: at the top concentration

Compound | activity change, negative = cytotoxicity
Cc1cc(-n2c(=O)c(C#N)cc3c(=O)n4ccccc4nc32)no1 | -11.8% (inactive)
CC1CCCCC1NC(=O)CN1C(=O)c2cccc(N)c2C1=O (stereo not drawn) | 33.5% (inactive)
C#CCOc1ccc(C2C(C#N)=C(N)Oc3cc(O)ccc32)cc1 (stereo not drawn) | 7.8% (inactive)
Cn1cc(C(c2ccccc2OCC(=O)O)c2cn(C)c3ccccc23)c2ccccc21 | -5.72% (inactive)
Cc1ccc(-n2c(C)cc(/C=N/NC(=O)Cn3c4ccccc4c(=O)c4ccccc43)c2C)cc1 | 23.8% (inactive)
COc1cc(C(c2c(C(=O)O)[nH]c3ccccc23)c2c(C(=O)O)[nH]c3ccccc23)ccc1OCc1ccccc1 | -16.5% (inactive)
Cc1noc(C)c1-c1ccc(C(=O)NCCc2ccccc2)c2occc12 | -10.6% (inactive)
CCOc1ccc(S(=O)(=O)Nc2ccc(C(=O)N(CC)CC(=O)NCc3cccs3)cc2)cc1 | -3.98% (inactive)
CC(C)c1ccc(/C=C2\Oc3c(ccc(O)c3CN3CCN(C)CC3)C2=O)cc1 | -6.47% (inactive)
Cc1c(C(=O)NCc2ccc3c(c2)OCCO3)sc(=O)n1Cc1ccccc1F | -6.29% (inactive)
CCn1c(=N)c(S(=O)(=O)c2ccccc2)cc2c(=O)n3ccccc3nc21 | -10.1% (inactive)
CCC(=O)NCCCNc1nc2c(C)cccc2cc1C#N | -2.83% (inactive)
Cn1cnc(S(=O)(=O)Nc2ccc(OC(F)(F)F)cc2)c1 | 16.4% (inactive)
O=C1CCc2cc(S(=O)(=O)NC(Cc3ccccc3)C(=O)NCCC3=CCCCC3)ccc2N1 (stereo not drawn) | 8.41% (inactive)
Cc1ccc(S(=O)(=O)c2cc3c(=O)n4ccccc4nc3n(C)c2=N)cc1 | -8.9% (inactive)
CCCN1CCN(C(=O)c2ccc(CS(=O)c3ccc(Br)cc3)o2)CC1 (stereo not drawn) | 16.8% (inactive)
Cc1ccc(C(=O)OCC(=O)Nc2c(C)nn(-c3ccccc3)c2C)c(O)c1 | 25.2% (inactive)
Cc1nc(CCNC(=O)Cc2ccc(Cl)cc2)cs1 | -7.6% (inactive)
Cc1cc(OC(=O)c2ccccc2Cl)ccc1N1C(=O)CCC1=O | 37.2% (inactive)

Compound | activity change, negative = cytotoxicity
COc1ccc(C2C3=C(CCCC3=O)N(CC(=O)O)C3=C2C(=O)CCC3)cc1Cl | -6.96% (inactive)
CSc1ccc(Cn2c(C)c(C(=O)NCc3cccc(Cl)c3)sc2=O)cc1 | -20.5% (inactive)
COc1ccc(C2CC(c3ccccc3)=NN2c2ccc(C(N)=O)cc2)cc1 (stereo not drawn) | 4.46% (inactive)
CC(=O)N=c1c(C#N)cc2c(=O)n3ccccc3nc2n1CCCOC(C)C | 0.076% (inactive)
CCn1c(=NC(=O)CSC(C)=O)sc2cc(OC)ccc21 | -9.23% (inactive)
N#Cc1c2ccc(OCC(N)=O)cc2n2ccccc12 | -5.42% (inactive)
N#Cc1c(NCCCO)nc(NCc2ccccc2)c2c1CCN(Cc1ccccc1)C2 | -9.15% (inactive)
COc1ccccc1C(=O)c1cc2ccc(O)cc2oc1=O | -13.3% (inactive)
CCN1C=C(C(=O)OC)C(c2cccc(OC)c2OC)C(C(=O)OC)=C1 | -2.69% (inactive)
Cc1ccc(-c2nc3ccsc3c(=O)[nH]2)cc1 | -17.2% (inactive)
CC1(C)CC(=O)C2=C(C1)OC(N)=C(C#N)[C@@H]2c1ccccc1[N+](=O)[O-] | -7.08% (inactive)
O=C(Nc1ccc2c(c1)OCCO2)c1ccc(NC(=O)C2CCCO2)cc1 (stereo not drawn) | -0.148% (inactive)
CCNc1nc2nc3ccc(C)cn3c(=O)c2cc1C(=O)NCC1CCCO1 (stereo not drawn) | -9.39% (inactive)
COc1ccc(C(=O)c2sc3nc(-c4ccc(OC)cc4)ccc3c2N)cc1 | 36.5% (inactive)
COc1ccc(S(=O)(=O)N2CCCC2CNC(=O)C(=O)NC2CCCC2)cc1 (stereo not drawn) | -3.54% (inactive)
CSc1ccc(Cn2c(C)c(C(=O)NCCC#N)sc2=O)cc1 | -0.568% (inactive)
CCCOc1ccccc1/C=C1\SC(N)=NC1=O | -4.46% (inactive)
CN(C)/C=C/C(=O)c1c(F)cccc1F | 3.37% (inactive)
CCOC(=O)c1cc2c(=O)n3ccccc3nc2n(CCCOC)c1=NC(=O)c1ccncc1 | -4.62% (inactive)
